Screening results (PubChem)
BAZ2B inh: qHTS Assay for Inhibitors of BAZ2B | Bromodomain adjacent to zinc finger domain protein 2B (Homo sapiens), Q9UIF8 | AlphaScreen BAZ2B-H3K14Ac peptide displacement | Potency, µM (top dose mostly 114 µM), most hits filed as inhibitors | 360,000 compounds, 4.4% hits | AID 504333, 2011; note: nearly all actives have a fitted effect of over 60% in size
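AlphaScreen luminescence quantifies BAZ2B engagement of H3K14Ac peptide; the protein and biotinylated peptide are both at 50 nM final, buffer PBS pH 7.4 with 0.01% Tween-20, all steps at room temperature.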
HP1b chromo inh: HTS for Inhibitors of HP1-beta Chromodomain Interactions with Methylated Histone Tails. AlphaScreen HP1-beta / biotin-H3K9me3 peptide binding. Chromobox protein homolog 1 (Homo sapiens), P83916. 390,000 compounds, 0.56% hits. Potency, µM (doses to about 114 µM), actives largely listed as inhibitors; note: nearly all actives have a fitted effect of over 70% in size
Target sequence (P83916 whole entry, looked up): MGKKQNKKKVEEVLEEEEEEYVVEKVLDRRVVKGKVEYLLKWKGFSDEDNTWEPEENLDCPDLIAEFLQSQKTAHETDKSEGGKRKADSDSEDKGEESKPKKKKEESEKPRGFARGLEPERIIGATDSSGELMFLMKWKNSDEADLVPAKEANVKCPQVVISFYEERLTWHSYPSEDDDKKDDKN
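AlphaScreen: HP1-beta (50 nM) preformed 30 min with biotin-H3(1-18)K9me3 peptide (50 nM) in PBS pH 7.4, 0.01% Tween-20. Compound added for 30 min at RT, then streptavidin donor/nickel chelate acceptor beads (10 ug/mL) for 30 min.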
Sfp inh: qHTS Assay for Inhibitors of Bacillus subtilis Sfp phosphopantetheinyl transferase (PPTase). 4'-phosphopantetheinyl transferase ffp (Bacillus subtilis), Q9F4F7. Biochemical Sfp PPTase activity, qHTS. Potency, µM, hits mostly inhibitors. 310,000 compounds, 3.5% hits;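 note: the enzyme is Sfp with the accession as filed and its product quenches rhodamine fluorescence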
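Fluorescence-quenching assay: 15 nM Sfp-PPTase preincubated 15 min at room temperature with compound, then 5 uM rhodamine-CoA and 12.5 uM BHQ-2-labelled YbbR peptide added. Fluorescence (ex 525/em 598 nm) read at start and after 30 min; difference gives rate.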
JMJD2A Tudor: qHTS Assay for Inhibitors of JMJD2A-Tudor Domain; Lysine-specific demethylase 4A (Homo sapiens), O75164; AlphaScreen JMJD2A-Tudor / H3K4me3 peptide binding; Potency, µM (titrated, usually from 114 µM), actives largely listed as inhibitors; 390,000 compounds, 4.4% hits; note: nearly all actives have a fitted effect of over 50% in size
G9a block: qHTS Assay for Inhibitors of Histone Lysine Methyltransferase G9a; Histone-lysine N-methyltransferase EHMT2 (Homo sapiens), Q96KQ7; 350,000 compounds, 8.8% hits; G9a H3K9 monomethylation, AlphaScreen, 2 h; Potency, µM (series often up to 102 µM), usual class: inhibitors; note: nearly all actives have a fitted effect of over 75% in size
Target sequence (Q96KQ7 913-1193 limits assumed): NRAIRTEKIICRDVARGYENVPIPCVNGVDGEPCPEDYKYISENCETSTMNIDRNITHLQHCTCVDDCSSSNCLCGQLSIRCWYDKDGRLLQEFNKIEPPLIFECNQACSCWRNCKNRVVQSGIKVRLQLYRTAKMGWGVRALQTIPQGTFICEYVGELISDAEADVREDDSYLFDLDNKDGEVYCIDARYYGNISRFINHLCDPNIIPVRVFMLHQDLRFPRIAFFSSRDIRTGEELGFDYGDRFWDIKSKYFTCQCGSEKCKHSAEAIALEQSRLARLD
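Enzyme 20 nM + cpd, 15 min RT; add b-H3K9 pep 500 nM / SAM 20 uM; 2 h RT; anti-H3K9me1 Ab 0.5 ug/mL + SA donor / anti-rabbit acceptor beads 20 ug/mL each, 10 min; AlphaScreen read.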
Hits are given with their value; - = inactive; ? = inconclusive; . = no result given; ! = a repeat was not active; [ ] = remark or other dose. The list is not random: actives were taken first. Their share in the collection is about 12%. Calls come from the whole dose curve; as a rule, active = well fitted curve in the direction sought with a large enough effect; inconclusive = small, poorly fitted or top-dose-only effect, or another doubt; inactive = no such curve, though single readings can be large; an effect the other way counts as inactive or inconclusive.

SMILES	BAZ2B inh	HP1b chromo inh	Sfp inh	JMJD2A Tudor	G9a block
CS(=O)(=O)N1CCC2(CCCN(Cc3ccncc3)C2)CC1	.	.	-	.	-[12.7 µM]
COc1cc(OC)cc(C(=O)Nc2ccc(Br)cc2C(=O)c2ccccc2)c1	-	-	35µM	-	-
O=C(N/N=C/c1c(O)n(CCc2ccc(F)cc2)c(=O)[nH]c1=O)c1ccccc1	-	-	-	?	-
CCCN(CCC)[C@@H]1CCc2c(F)ccc(O)c2C1	.	.	.	.	50.1µM
CCOc1ccc2nc(NC(=O)c3cccn(Cc4ccccc4C)c3=O)sc2c1	-	-	.	-	-
CC[C@H](C)[C@H](NC(=O)[C@H](CCCN=C(N)N)NC(=O)[C@H](CCCN=C(N)N)NC(=O)[C@H](CC(C)C)NC(=O)[C@H](Cc1ccccc1)NC(=O)CNC(=O)CNC(=O)[C@@H](N)Cc1ccc(O)cc1)C(=O)O	.	.	-	.	-
CN1C(=O)C(=Cc2ccc(N3CCOCC3)c([N+](=O)[O-])c2)C(=O)N(C)C1=O	-	.	22µM	.	35µM
COc1ccc(Cn2c(O)c(/C=N/NC(=O)c3ccncc3)c(=O)[nH]c2=O)cc1	?	-	-	?	?
CCCC(=O)O[C@@H]1[C@@H](C)[C@@]2(O)[C@@H](C=C(CO)C[C@@]3(O)C(=O)C(C)=C[C@@H]23)[C@@H]2C(C)(C)[C@]12OC(=O)CCC	.	.	-	.	.
Cc1cc(C)cc(OCCOc2cccc(C=C3C(=O)NC(=O)NC3=O)c2)c1	-	-	50.1µM	-	-
CCN(CC)c1ncnc2c1ncn2[C@@H]1O[C@H](COP(=O)(O)OP(=O)(O)C(Br)(Br)P(=O)(O)O)[C@@H](O)[C@H]1O	.	.	.	.	30µM!
CC1CC2CC(=O)C3CCCN4CCCC2[C@]34C1 (stereo partly drawn)	.	.	-	.	.
C=C(C)Cn1c(-c2cccs2)n[nH]c1=S	-	-	-	5.6µM	14µM
CC(C)C[C@H]1C(=O)N2CCC[C@@H]2[C@]2(O)O[C@](NC(=O)[C@@H]3C=C4c5cccc6[nH]c(Br)c(c56)C[C@H]4N(C)C3)(C(C)C)C(=O)N12	.	.	-	.	.
Cc1o[nH]c(=O)c1C[C@H](N)C(=O)O	.	.	79.4µM!	.	.
COC(=O)[C@@H]1C[C@H]2CC[C@H](O)C[C@H]2N1CC1CC1	.	.	-	.	.
CCOc1cccc(N2C(=O)/C(=C/c3ccco3)C(=O)NC2=S)c1	32µM	20µM	35µM	22µM	14µM
COc1ccc(OCC#CCN2CCNCC2)cc1	31.6µM	?	?	6.31µM	8.91µM
CCCC1(CCO)C(=O)NC(=S)NC1=O	.	-	.	20µM	.
CCn1nc(-c2cccs2)nc2c(=O)n(C)c(=O)nc1-2	-	-	-	-	18µM
Cc1o[nH]c(=O)c1CC(N)C(=O)O (stereo not drawn)	.	.	.	.	21.2µM!
COc1ccc(Cn2c(O)c(/C=N/NC(=O)c3ccccc3)c(=O)[nH]c2=O)cc1	50µM	-	-	79µM	-
COc1cc(/C=N/NC(=O)c2cnccn2)cc(OC)c1OC	-	-	-	-	?
Cc1ccc(C(=O)COC(=O)c2cccc(NC(=O)c3ccc(Br)cc3)c2)cc1	-	-	.	-	?
COc1ccc(NC(=O)Cn2c(=O)c3cccn3c3ccccc32)cc1Cl	-	-	.	-	-
SMILES	BAZ2B inh	HP1b chromo inh	Sfp inh	JMJD2A Tudor	G9a block
COc1ccc(CC(=O)NC(=S)NNC(=O)COc2c(C)cccc2C)cc1	-	?	-	15.8µM	1.12µM
CN1CC[C@@]2(C)c3cc(O)ccc3N(C)C12 (stereo partly drawn)	.	.	.	.	9.5µM
Ic1c(C2=CCCCC2)[se]c2ccccc12	.	.	-	.	-
Cc1ccc2[nH]c3c(c2c1)CN(C(=O)CN1C[C@H]2C[C@@H](C1)c1cccc(=O)n1C2)CC3	-	-	-	-	50µM
O=C(N/N=C/c1c(O)n(CCc2ccccc2)c(=O)[nH]c1=O)c1ccncc1	56µM	-	-	-	20µM
NC(=O)C1=CN(C2OC(COP(=O)(O)OP(=O)(O)OC[C@H]3O[C@@H](n4cnc5c(N)ncnc54)[C@H](OP(=O)(O)O)[C@@H]3O)C(O)C2O)C=CC1 (stereo partly drawn)	.	.	.	.	11µM
COc1cccc(N2C(=O)/C(=C/c3ccc(C)o3)C(=O)NC2=S)c1	50µM	?	25µM	22µM	4.5µM
Cc1ccc(-c2nc(CS(=O)CC(=O)NC3CCCC(C)C3C)c(C)o2)cc1 (stereo not drawn)	-	-	-	-	35.5µM
